Rows were chosen to be rich in hits. Some 10% of all compounds tested hit in one or more screens of this group.
JMJD2A Tudor = blocks the human JMJD2A Tudor domain | AlphaScreen JMJD2A-Tudor / H3K4me3 peptide binding | 390,000 tested, 4.4% active | O75164 | Potency, µM (doses to about 114 µM), for the others: at the highest dose activity change, negative = inhibition, hits mostly inhibitors; further: potency means the concentration at half of the fitted maximal effect; on the % scale 0 is the no-effect control and ±100 the full control effect; nearly all actives have a fitted effect of over 50% in size
CtBP-E1A inh = blocks the CtBP interaction with E1A; activity change, % (test concentration not listed); AlphaScreen GST-E1A/His-CtBP binding, 1536-well; stronger effect = lower value; AID 651724; 340,000 tested, 0.49% active; in the data active means activity change below about -65%; inconclusive means mostly about -30% to -63%; further: on the % scale 0 is the no-effect control and ±100 the full control effect
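Steps: dispense buffer (Tris pH 8.0, NaCl 300 mM, TCEP 1 mM, BSA, Tween 20); add 5X protein mix (GST-E1A, His-CtBP, 125 nM each); pin 23 nL compound; 2 h at 37 °C, dark; add 5X beads (50 ug/mL); 1 h; read.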
BAZ2B inh = blocks human BAZ2B | Q9UIF8 | AlphaScreen BAZ2B-H3K14Ac peptide displacement | Potency, µM (series often up to 114 µM), for inactives: top-dose activity change, negative = inhibition, usual class: inhibitors | 360,000 tested, 4.4% active; further: potency means the concentration at half of the fitted maximal effect; on the % scale 0 is the no-effect control and ±100 the full control effect; nearly all actives have a fitted effect of over 60% in size
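AlphaScreen luminescence quantifies BAZ2B engagement of H3K14Ac peptide; the protein and biotinylated peptide are both at 50 nM final, buffer PBS pH 7.4 with 0.01% Tween-20, all steps at room temperature.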
Six1-Eya2 blk = Six1/Eya2 interaction inhibition. AID 651725. 360,000 tested, 0.56% active. AlphaScreen GST-Six1/His-Eya2 binding, biochemical; stronger effect = lower value. activity change, % (no concentration beside the values); in the data active means activity change below about -65%; inconclusive means mostly about -30% to -63%; further: on the % scale 0 is the no-effect control and ±100 the full control effect
Target sequence (O00167 whole entry, looked up): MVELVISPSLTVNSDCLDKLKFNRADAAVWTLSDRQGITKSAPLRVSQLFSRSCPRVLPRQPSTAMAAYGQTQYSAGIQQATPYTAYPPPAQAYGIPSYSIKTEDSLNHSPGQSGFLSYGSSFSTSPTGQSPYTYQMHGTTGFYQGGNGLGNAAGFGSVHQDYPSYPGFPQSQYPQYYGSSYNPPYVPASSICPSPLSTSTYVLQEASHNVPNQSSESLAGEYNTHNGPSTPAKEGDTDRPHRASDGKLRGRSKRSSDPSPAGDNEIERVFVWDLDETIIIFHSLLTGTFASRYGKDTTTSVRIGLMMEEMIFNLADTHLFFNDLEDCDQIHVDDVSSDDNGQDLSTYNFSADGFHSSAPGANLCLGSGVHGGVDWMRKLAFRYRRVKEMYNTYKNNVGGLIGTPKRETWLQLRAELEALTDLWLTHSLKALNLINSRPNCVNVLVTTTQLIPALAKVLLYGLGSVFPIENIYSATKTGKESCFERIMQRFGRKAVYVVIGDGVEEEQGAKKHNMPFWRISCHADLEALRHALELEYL
Target sequence (Q15475 whole entry, looked up): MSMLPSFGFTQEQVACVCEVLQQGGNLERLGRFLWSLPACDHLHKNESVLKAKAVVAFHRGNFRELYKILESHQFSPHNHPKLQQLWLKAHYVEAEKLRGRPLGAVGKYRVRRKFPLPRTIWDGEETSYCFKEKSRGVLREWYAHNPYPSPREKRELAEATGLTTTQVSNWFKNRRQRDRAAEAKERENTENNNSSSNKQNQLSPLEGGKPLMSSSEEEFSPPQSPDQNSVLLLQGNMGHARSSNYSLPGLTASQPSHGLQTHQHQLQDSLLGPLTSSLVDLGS
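Compounds are tested against tagged Six1 and Eya2 proteins bridged by glutathione donor and nickel acceptor beads; after a one-hour incubation at 37 °C without light, AlphaScreen emission is recorded.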
HP1b binding inh = HP1-beta chromodomain-methylated histone interaction inhibition; Potency, µM (highest dose often 114 µM), without a hit: top-dose activity change, negative = inhibition, hits mostly inhibitors; 390,000 tested, 0.56% active; P83916; AlphaScreen HP1-beta / biotin-H3K9me3 peptide binding; AID 540317; further: potency means the concentration at half of the fitted maximal effect; nearly all actives have a fitted effect of over 70% in size
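Compound inhibition of the preformed complex between 50 nM HP1-beta and 50 nM biotinylated H3K9me3 peptide was read by AlphaScreen. Buffer was PBS pH 7.4 with 0.01% Tween-20. Incubations ran 30 min at room temperature, with 10 ug/mL donor/acceptor beads.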
G9a block = inhibitors of human histone lysine methyltransferase G9a. Q96KQ7. G9a H3K9 monomethylation, AlphaScreen, 2 h. Potency, µM (series often up to 102 µM), inactives show at the top dose activity, negative = inhibition, usual class: inhibitors. 350,000 tested, 8.8% active; further: potency means the concentration at half of the fitted maximal effect; on the % scale 0 is the no-effect control and ±100 the full control effect; nearly all actives have a fitted effect of over 75% in size
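Using a bead-based AlphaScreen, monomethylated H3K9 product from 2 h room-temperature reactions (G9a 20 nM, peptide 500 nM, SAM 20 uM) was detected with 0.5 ug/mL rabbit anti-H3K9me1 antibody.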
An asterisk follows results filed as active; ? = inconclusive; · = no result given; [ ] = remark or other dose. Unless noted, the call rests on the fitted dose curve; in most records, active means well fitted inhibition curve with a large enough effect; inconclusive means small, poorly fitted or top-dose-only effect; inactive means no such curve, though single readings can be large or run the other way.

SMILES	JMJD2A Tudor	CtBP-E1A inh	BAZ2B inh	Six1-Eya2 blk	HP1b binding inh	G9a block
COc1ccc(Nc2sc(C(=O)c3ccc(Cl)cc3)c(N)c2C(=O)Nc2ccccc2OC)cc1	?	-16.5	?	-26.4	-17.8%	?
COc1ccc(NC(=O)Cn2c(=O)n(-c3cc(C)cc(C)c3)c(=O)c3oc4ccccc4c32)cc1OC	-22.7%	·	-13.6%	·	10.7%	?
CCOC(=O)c1noc2nc(C)n(CC(=O)Nc3cccc(OC)c3)c(=O)c12	-21.7%	·	2.7%	·	19.0%[57 µM]	-3.0%[59 µM]
CC(C)[C@@H](N)C(=O)O	·	·	·	·	·	-0.5%[59 µM]
Oc1ccc2c(c1)C1CCCC1(N1CCOCC1)O2 (centres undefined)	-19.9%	5.8	?	6.9	?	8.91µM*
COc1ccc(C(=O)Nc2c(O)ccc3ccccc23)cc1OC	-20.6%	-2.5	·	-7.8	13.3%	·
Cc1cc2oc(C(=O)Nc3ccc(S(N)(=O)=O)cc3)cc(=O)c2cc1C	-24.3%	·	-2.5%	·	-2.8%	-8.2%[59 µM]
CCOC(=O)c1sc(N/N=C/c2ccc(N(C)C)cc2)nc1C	?	2.8	?	9.1	43.0%	-3.5%
O=c1cc(-c2ccccc2)nc2nc(SCc3ccccc3)[nH]n12	?	-8.5	79.4µM*	-0.7	2.8%	-11.8%[12.7 µM]
CCOC(=O)c1ccccc1NC(=O)N1CCn2c(C)ccc2C1CC (centres undefined)	-16.9%	-5.5	-10.8%	-9.1	29.2%	22.4µM*
CC1CCc2nc3ncn(Cc4cccc(F)c4)c(=O)c3cc2C1 (centres undefined)	-20.4%	·	-2.0%	·	11.1%[57 µM]	-1.4%[59 µM]
COc1ccc(C(=O)N2CCC3(CCCN(c4cccc(-c5ccccc5)c4)C3)CC2)cc1	·	·	·	·	·	3.7%[12.7 µM]
COc1cccc(NC(=O)Cn2c(=O)n(Cc3ccc(F)cc3)c(=O)c3sc4ccccc4c32)c1	-12.9%	·	-33.9%	·	43.9%	-2.7%[59 µM]
CSc1ccccc1C(=O)NCC(c1ccco1)N(C)C (centres undefined)	-2.5%	-1.4	-16.7%	1.2	21.8%	39.8µM*
O=c1[nH]c(Cc2ccccn2)nc2scc(-c3ccc(Cl)cc3)c12	-24.3%	-3.6	2.6%	3.3	43.2%	39.8µM*
COc1ccc(C(=O)N2CCC3(CCCN(Cc4nccs4)C3)CC2)cc1	·	·	·	·	·	1.0%[12.7 µM]
COC(=O)c1ccc(NC(CC(C)C)C(=O)OC)c([N+](=O)[O-])c1 (centres undefined)	?	4.7	?	-25.4	-13.5%	39.8µM*
COC(=O)c1c(NC(=O)c2ccoc2C)sc2c1CCC2	?	1.2	?	-1.4	-10.6%	?
COC(=O)c1sccc1S(=O)(=O)N(CC(=O)Nc1ccccc1F)c1ccccc1	-18.7%	·	-9.9%	·	1.3%	5.8%[59 µM]
Cc1c(Cl)cccc1NC(=O)c1ccc2c(c1)CCN2S(=O)(=O)c1ccccc1	-2.8%	·	-0.8%	·	34.1%	-2.9%[59 µM]
O=C(Nc1cccc(F)c1)N1CCCC2(CCN(C(=O)c3ccncc3)CC2)C1	·	·	·	·	·	5.1%[12.7 µM]
CCOC(=O)N1CCC2(CC1)OC(=O)C(C)=C2C(=O)NCc1ccccc1OC	9.9%	·	-1.0%	·	28.4%	10.6%[59 µM]
COc1ccc(OC)c(CN2CCC(C(=O)N3CCOCC3)CC2)c1	2.24µM*	9.6	?	3.0	?	10µM*
CC(=O)Oc1ccc(N(C(C)=O)S(=O)(=O)c2ccccc2)c2ccccc12	·	-3.2	·	0.4	·	·
COCCN(C(=O)COC(=O)C1CCC(C(C)(C)C)CC1)c1c(N)n(Cc2ccccc2)c(=O)[nH]c1=O (centres undefined)	-14.9%	3.5	0.6%	-0.6	20.9%	31.6µM*
SMILES	JMJD2A Tudor	CtBP-E1A inh	BAZ2B inh	Six1-Eya2 blk	HP1b binding inh	G9a block
N#CCCN(Cc1cccnc1)C(=S)NC(=O)c1ccco1	22.4µM*	6.7	?	7.8	12.0%	10µM*
Cc1cc(Cl)cc(Br)c1OCCCNCC(C)O (centres undefined)	2.8%	3.0	-17.4%	-1.9	46.6%	2.7%
CCC(=O)N1CCc2cc(Br)cc(S(=O)(=O)CCC(=O)NCc3cccc(OC)c3)c21	-20.8%	·	-9.9%	·	1.8%	0.1%[59 µM]
COc1ccc(NC(=O)C2=C(C)Nc3nc(SCc4ccccc4C)nn3C2c2cc(OC)c(O)c(OC)c2)cc1 (centres undefined)	-9.9%	·	79.4µM*	·	32.5%	-25.8%[59 µM]
CCC(=O)Oc1ccc(-c2cnc3ccccc3n2)cc1	4.9%	-4.5	17.8%	-2.6	21.0%	-47.9%[59 µM]
O=c1oc2ccccc2c(Nc2cc3ccccc3cc2O)c1[N+](=O)[O-]	?	0.0	11.2µM*	-4.0	-8.4%	?
CCOC(=O)c1cc2c(=O)n3ccccc3nc2n(CC2CCCO2)c1=NC(=O)c1ccc(OC)cc1OC (centres undefined)	-19.8%	·	-12.8%	·	27.1%	-33.9%[59 µM]
Cc1ccc(CNC(=O)Cn2c(=O)ccc3cc(S(=O)(=O)N4CCC(C)CC4)ccc32)cc1	-2.3%	·	-24.2%	·	2.7%[57 µM]	?
COC(=O)c1cc(C)nc2c1C(=O)C(=O)C=C2N1CCOCC1	-10.3%	-68.2*	50.1µM*	-67.2*	-22.8%	44.7µM*
Cc1ccc(OCCn2c(-c3ccc(Br)cc3)nc3ccccc3c2=O)cc1C	1.7%	·	9.1%	·	30.0%	-8.4%[59 µM]
O=C(C1CCN(c2ncnc3c2nc2n3CCCCC2)CC1)N1CCN(c2cccc(Cl)c2)CC1	?	·	31.6µM*	-11.0	37.5%	10.7%
C=CCOc1ccc(Br)cc1/C=C1/SC(=Nc2ccc(C(=O)O)cc2)NC1=O	?	2.6	44.7µM*	-7.1	18.6%	20µM*
O=C(Cn1c(=O)n(Cc2ccco2)c(=O)c2oc3ccccc3c21)Nc1ccc(F)cc1F	-7.7%	·	-14.2%	·	27.1%	-12.4%[59 µM]
Nc1ncnc2c1ncn2[C@@H]1O[C@H](C(=O)NC2CC2)[C@@H](O)[C@H]1O	·	·	·	·	·	33.6%[59 µM]
COc1cccc(CN(C)CC(=O)NC(=O)NCc2ccco2)c1	89.1µM*	1.4	50.1µM*	-3.5	50.1µM*	10.6%[12.7 µM]
CN(C)CCCN(C(=O)c1ccc2c(c1)CCCC2)c1nc2ccc(Cl)cc2s1	39.8µM*	?	?	-29.8	-38.5%	?
Cc1cc(C)c(Cn2c3ccccc3c3cnn(CC(=O)NCCc4ccccc4)c(=O)c32)c(C)c1	8.7%	·	-2.6%	·	57.2%	28.3%[59 µM]
COc1ccc(N2Cc3ccccc3C2=NC(=O)c2cccc([N+](=O)[O-])c2)cc1	-21.6%	-2.4	?	-3.1	3.5%	20µM*
Cn1c(=O)c(C(=O)COC(=O)c2cc(C(F)(F)F)nc3c(C(F)(F)F)cccc23)c(N)n(CC2CC2)c1=O	·	·	-38.7%	·	·	50.1µM*
COc1cc(/C=C(\C#N)c2nc3ccccc3[nH]2)cc(OC)c1O	?	?	39.8µM*	?	-35.6%	10µM*
Cc1c(C)c2c(C)nn(-c3ccccc3)c2[nH]c1=O	-4.5%	-0.1	-21.7%	-5.3	32.1%	24.2%[12.7 µM]
Clc1cccc(Cl)c1COc1ccccn1	-3.7%	0.7	-2.0%	4.6	19.8%	7.8%
Cc1c(C(=O)Oc2ccc(-c3cnc4ccccc4n3)cc2)cccc1[N+](=O)[O-]	-34.1%	-1.2	-24.3%	-9.3	17.2%	20µM*
NCCc1c(-c2ccccc2)n(-c2ccccc2)c2ccccc12	31.6µM*	?	22.4µM*	-20.8	?	44.7µM*
